According to PubChem BioAssay (NCATS):
Records with an inconclusive call do not appear. Calls of active or inactive are those of the source. Calls come from the whole dose curve; as a rule, active = well fitted cell-killing curve with a large enough effect; inconclusive = small, poorly fitted or top-dose-only effect, or effect the other way; inactive = no such curve, though single readings can be large or run the other way.

Columns and labels:
[1] = Quantitative High-Throughput drug screen in 47 multiple myeloma cell lines against the NCATS MIPE library collection: KMS28PE_JCRB cell viability assay (AID 1918983); note: nearly all actives have a fitted effect of over 35% in size
Method in brief: (§1)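 Inhibition of viability over 48 h was scored by ATP content (CellTiter-Glo) in 500-cell wells. Zero and full viability were defined by media-only and DMSO-only wells.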

[2] = Quantitative High-Throughput drug screen in 47 multiple myeloma cell lines against the NCATS MIPE library collection: L363_DSMZ cell viability assay (AID 1918984); note: nearly all actives have a fitted effect of over 40% in size
Method in brief: as §1

[3] = Quantitative High-Throughput drug screen in 47 multiple myeloma cell lines against the NCATS MIPE library collection: KMS34_JCRB cell viability assay (AID 1918985); note: nearly all actives have a fitted effect of over 40% in size
Method in brief: as §1

[4] = Quantitative High-Throughput drug screen in 47 multiple myeloma cell lines against the NCATS MIPE library collection: OCIMY7_PLB cell viability assay (AID 1918987); details: OCI-MY7 myeloma viability, CellTiter-Glo ATP, 48 h; viability (% of DMSO): at 45.8 µM (top of the series); note: nearly all actives have a fitted effect of over 65% in size
Method in brief: as §1

[5] = Quantitative High-Throughput drug screen in 47 multiple myeloma cell lines against the NCATS MIPE library collection: OCIMY5_PLB cell viability assay (AID 1918988); note: nearly all actives have a fitted effect of over 65% in size
Method in brief: as §1

[6] = Quantitative High-Throughput drug screen in 47 multiple myeloma cell lines against the NCATS MIPE library collection: OPM1_PLB cell viability assay (AID 1918989); note: nearly all actives have a fitted effect of over 40% in size
Method in brief: as §1

[7] = Quantitative High-Throughput drug screen in 47 multiple myeloma cell lines against the NCATS MIPE library collection: SKMM1_PLB cell viability assay (AID 1919863); details: SKMM1 myeloma viability, CellTiter-Glo ATP, 48 h; viability: stronger effect = lower value; note: nearly all actives have a fitted effect of over 35% in size
Method in brief: as §1

[8] = Quantitative High-Throughput drug screen in 47 multiple myeloma cell lines against the NCATS MIPE library collection: U266_ATCC cell viability assay (AID 1919864); note: nearly all actives have a fitted effect of over 35% in size
Method in brief: as §1

[9] = Quantitative High-Throughput drug screen in 47 multiple myeloma cell lines against the NCATS MIPE library collection: XG6_PLB cell viability assay (AID 1919865); note: nearly all actives have a fitted effect of over 40% in size
Method in brief: as §1

[10] = Quantitative High-Throughput drug screen in 47 multiple myeloma cell lines against the NCATS MIPE library collection: XG1_PLB cell viability assay (AID 1919866); note: nearly all actives have a fitted effect of over 35% in size
Method in brief: as §1

[11] = Quantitative High-Throughput drug screen in 47 multiple myeloma cell lines against the NCATS MIPE library collection: VP6_DJ cell viability assay (AID 1919867); note: nearly all actives have a fitted effect of over 40% in size
Method in brief: as §1

[12] = Quantitative High-Throughput drug screen in 47 multiple myeloma cell lines against the NCATS MIPE library collection: UTMC2_PLB cell viability assay (AID 1919868); details: CellTiter-Glo ATP luminescence, 48 h; viability (% of DMSO control): at 45.8 µM (top of the series); note: nearly all actives have a fitted effect of over 55% in size
Method in brief: as §1

[13] = Quantitative High-Throughput drug screen in 47 multiple myeloma cell lines against the NCATS MIPE library collection: PCM6_Riken cell viability assay (AID 1919870); note: nearly all actives have a fitted effect of over 30% in size
Method in brief: as §1

[14] = Quantitative High-Throughput drug screen in 47 multiple myeloma cell lines against the NCATS MIPE library collection: RPMI8226_ATCC cell viability assay (AID 1919871); note: nearly all actives have a fitted effect of over 30% in size
Method in brief: as §1

[15] = Quantitative High-Throughput drug screen in 47 multiple myeloma cell lines against the NCATS MIPE library collection: OPM2_DSMZ cell viability assay (AID 1919872); note: nearly all actives have a fitted effect of over 30% in size
Method in brief: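 CellTiter-Glo ATP luminescence gave viability after 48 h compound treatment at 37C of 500 multiple myeloma cells per well. Normalisation used DMSO-only wells as 100% and media-only wells as 0% viability; primary qHTS of approved and investigational drugs.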

[16] = Quantitative High-Throughput drug screen in 47 multiple myeloma cell lines against the NCATS MIPE library collection: KMS11_JCRBsus cell viability assay (AID 1919873); note: nearly all actives have a fitted effect of over 50% in size
Method in brief: as §1

[17] = Quantitative High-Throughput drug screen in 47 multiple myeloma cell lines against the NCATS MIPE library collection: KMS28BM_JCRB cell viability assay (AID 1919874); note: nearly all actives have a fitted effect of over 35% in size
Method in brief: as §1

[18] = Quantitative High-Throughput drug screen in 47 multiple myeloma cell lines against the NCATS MIPE library collection: PE2_PLB cell viability assay (AID 1919869); note: nearly all actives have a fitted effect of over 35% in size
Method in brief: as §1
Potency is the fitted concentration of half-maximal effect.

Cc1cnc(Nc2ccc(N3CCN(C)CC3)cc2)nc1Nc1cccc(S(=O)(=O)NC(C)(C)C)c1
active: Potency [1] 7430 nM | Potency [2] 3720 nM | Potency [3] 2350 nM | Potency [4] 935 nM | Potency [5] 1480 nM | Potency [6] 935 nM | Potency [7] 3320 nM | Potency [8] 11800 nM | Potency [9] 662 nM | Potency [10] 469 nM | Potency [11] 469 nM | Potency [12] 2350 nM | Potency [13] 3720 nM | Potency [14] 4180 nM | Potency [15] 6620 nM | Potency [16] 1320 nM | Potency [17] 5260 nM

Cn1cc(CNCC2CCN(c3ncc(C(=O)NO)cn3)CC2)c2ccccc21
active: Potency [1] 29.6 nM | Potency [2] 26.4 nM | Potency [3] 18.7 nM | Potency [4] 33.2 nM | Potency [5] 16.6 nM | Potency [6] 11.8 nM | Potency [7] 59 nM | Potency [8] 37.2 nM | Potency [9] 83.3 nM | Potency [10] 52.6 nM | Potency [11] 13.2 nM | Potency [12] 18.7 nM | Potency [18] 118 nM | Potency [13] 37.2 nM | Potency [14] 66.2 nM | Potency [15] 41.8 nM | Potency [16] 26.4 nM | Potency [17] 18.7 nM

Cc1ncc(-c2ccnc(Nc3ccc(S(C)(=O)=O)cc3)n2)n1C(C)C
active: Potency [1] 5260 nM | Potency [2] 1660 nM | Potency [3] 1870 nM | Potency [4] 833 nM | Potency [5] 3320 nM | Potency [6] 2350 nM | Potency [7] 5260 nM | Potency [8] 3320 nM | Potency [9] 1870 nM | Potency [10] 1480 nM | Potency [11] 1870 nM | Potency [12] 3320 nM | Potency [14] 5900 nM | Potency [15] 3720 nM | Potency [16] 2090 nM | Potency [17] 4690 nM

CCCCCN=C(N)NN=Cc1c[nH]c2ccc(OC)cc12
active: Potency [1] 10500 nM | Potency [2] 2090 nM | Potency [3] 7430 nM | Potency [4] 2960 nM | Potency [5] 3720 nM | Potency [6] 11800 nM | Potency [7] 296 nM | Potency [10] 2350 nM | Potency [18] 4180 nM | Potency [14] 14800 nM | Potency [15] 10500 nM | Potency [16] 2640 nM

C=CC(=O)Nc1ccc2ncnc(Nc3ccc(OCc4cccc(F)c4)c(Cl)c3)c2c1
active: Potency [1] 2640 nM | Potency [2] 29.6 nM | Potency [3] 332 nM | Potency [4] 105 nM | Potency [5] 52.6 nM | Potency [6] 209 nM | Potency [8] 14800 nM | Potency [9] 14.8 nM | Potency [10] 66.2 nM | Potency [11] 264 nM | Potency [12] 743 nM | Potency [18] 590 nM | Potency [13] 1660 nM | Potency [14] 9350 nM | Potency [15] 1050 nM | Potency [16] 187 nM | Potency [17] 132 nM

CNC(=O)c1cccc(-c2ccc3c(N4CCOC[C@H]4C)nc(N4CCOC[C@H]4C)nc3n2)c1
active: Potency [1] 18.7 nM | Potency [2] 11.8 nM | Potency [3] 59 nM | viability (% of DMSO) [4] 66.1% | Potency [5] 5900 nM | Potency [6] 105 nM | Potency [8] 469 nM | Potency [9] 83.3 nM | Potency [10] 11.8 nM | Potency [11] 13.2 nM | Potency [12] 59 nM | Potency [18] 83.3 nM | Potency [13] 118 nM | Potency [14] 20.9 nM | Potency [15] 105 nM

Nc1ncn([C@@H]2O[C@H](CO)[C@@H](O)[C@@H]2O)c(=O)n1
active: Potency [1] 20900 nM | Potency [2] 5900 nM | Potency [3] 11800 nM | Potency [4] 3720 nM | Potency [5] 9350 nM | Potency [6] 11800 nM | Potency [7] 13200 nM | Potency [8] 10500 nM | Potency [9] 9350 nM | Potency [10] 2960 nM | Potency [11] 11800 nM | Potency [12] 8330 nM | Potency [18] 18700 nM | Potency [13] 8330 nM | Potency [15] 14800 nM | Potency [16] 14800 nM | Potency [17] 16600 nM

C[C@@]12C(=O)OC(=O)[C@@]1(C)C1CCC2O1
active: Potency [1] 2350 nM | Potency [2] 3720 nM | Potency [3] 833 nM | Potency [4] 743 nM | Potency [5] 2960 nM | Potency [7] 7430 nM | Potency [8] 1660 nM | Potency [9] 4180 nM | Potency [10] 2640 nM | Potency [11] 2350 nM | Potency [12] 46.9 nM | Potency [18] 2640 nM | Potency [13] 2350 nM | Potency [14] 2960 nM | Potency [15] 662 nM | Potency [16] 743 nM | Potency [17] 1050 nM

COc1cc(OC)cc(-c2ccc3ncc4ccc(=O)n(-c5ccc(N6CCNCC6)c(C(F)(F)F)c5)c4c3c2)c1
active: Potency [1] 5260 nM | Potency [2] 833 nM | Potency [3] 6620 nM | Potency [4] 1180 nM | Potency [5] 1320 nM | Potency [7] 13200 nM | Potency [8] 11800 nM | Potency [9] 833 nM | Potency [11] 2640 nM | Potency [12] 2960 nM | Potency [18] 3320 nM | Potency [13] 3720 nM | Potency [14] 11800 nM | Potency [15] 8330 nM | Potency [16] 2640 nM | Potency [17] 4690 nM
